# The panel holds about 83,000 compounds, 20% with a hit somewhere; the sample as a whole holds those more often.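 The test compound was applied at a single concentration to cells in 96-well plates for 48 hours, and percent growth was recorded.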 Calls of active or inactive are those of the source. Rule for the calls: active = growth percent below 10; inactive = the rest.
# System: SNB-19 CNS
# Experiment: NCI-60 one-dose screen, 48 h (100 = growth as untreated, 0 = no growth, -100 = all killed)
# Conditions: 10 µM unless noted
row,Structure (SMILES),growth
1,COc1cc(-c2nnc(-c3nc(-c4cc(OC)c(OC)c(OC)c4)n4ccccc34)o2)ccc1N,77.7% (inactive)
2,O=C(Nc1ccc2c(c1)C(=O)c1ccccc1-2)c1ccccc1,73% (inactive)
3,COc1ccc(CNC(=O)c2c(C)n([O-])c3ccc(OC)cc3[n+]2=O)cc1,97.8% (inactive)
4,N#CC(C#N)C(C#N)C#N,114% (inactive)
5,CC[N+](CCCCCCCCCC[N+](CC)(c1ccccn1)c1ccccn1)(c1ccccn1)c1ccccn1,13.3% (inactive)
6,CCCCCCCSc1ncnc2[nH]ncc12,80.9% (inactive)
7,CC(C)N(Cc1ccccc1)c1c(S)ssc1=S,20.9% (inactive)
8,O=C(NCCNC(=O)Oc1cccc2ccccc12)Oc1cccc2ccccc12,94.5% (inactive)
9,Cc1[nH]c(=O)[nH]c(=O)c1CCSSCCc1c(C)[nH]c(=O)[nH]c1=O,105% (inactive)
10,CC(C)N(Cc1ccccc1)c1c(Cl)ssc1=O,101% (inactive)
11,COc1cnc2c(c1)C(=O)c1c-2n(CCCN2CCCC2)c(=O)c2cc(F)ccc12,19.7% (inactive)
12,CSc1nc(-c2ccc(O)cc2O)c2c(=O)[nH]c(Nc3ccc(S(=O)(=O)Nc4nc(C)cc(C)n4)cc3)nc2n1,96.1% (inactive)
13,c1ccc(COc2ccc(Nc3ncnc4c3cnn4-c3ccccc3)cc2)cc1,96% (inactive)
14,O=C1/C(=C/c2ccc(F)cc2)Cc2ccccc21,92.3% (inactive)
15,CC[n+]1c(/C=C/c2ccc(N3CCCC3)cc2)cccc1/C=C/c1ccc(N2CCCC2)cc1,-93.9% (active)
16,ICCC(c1ccccc1)(c1ccccc1)c1ccccc1,65.3% (inactive)
17,O=C(CSc1nnc(-c2cc(-c3ccccc3)nc3ccccc23)o1)c1ccc(Br)cc1,93.2% (inactive)
18,O=c1[nH]c(SCc2ccccc2)nc2nc(Nc3ccc(NC(=S)Nc4ccccc4)cc3)nc(-c3ccc(O)cc3O)c12,86.9% (inactive)
19,Cc1cc(Cl)ccc1Nc1nc(C(F)(F)F)ccc1C(=O)N/N=C/c1ccc(Cl)cc1,14.6% (inactive)
20,Cc1sc2nc3c4ccccc4c(NCCCN(C)C)nn3c(=O)c2c1C,81.6% (inactive)

row,Structure (SMILES),growth
1,C[C@H](C(=O)N[C@@H](Cc1ccc(-c2ccccc2)cc1)C(=O)NC1CC(C)(C)NC(C)(C)C1)c1ccc(-c2ccccc2)c(F)c1,-6.87% (active)
2,Cc1csc(C#Cc2cncc(O)c2)n1,112% (inactive)
3,CN[C@@H]1C(OC2[C@H](O[C@H]3[C@H](O)[C@@H](O)[C@H](N=C(N)N)[C@@H](O)[C@@H]3N=C(N)N)OC(C)[C@]2(O)CO)OC(CO)C(O)C1O (some centres not stated),113% (inactive)
4,COCCOCCOCCOCCOc1ccc2c(c1)C(=O)c1nc3ncccc3c(=O)n1-2,-87% (active)
5,N#CC1c2ccccc2C=CN1C(=O)N(c1ccccc1)c1ccccc1 (configuration not stated),98.5% (inactive)
6,Nc1ccc2c(c1)C(=O)c1cc(Cl)c(Cl)cc1-2,96.6% (inactive)
7,COc1ccc2c(c1)C(=Nc1cc(OC)c(OC)c(OC)c1)C(=O)N2,113% (inactive)
8,CN(C)CCCN=c1cc2c(=O)n(CCCN(C)C)c(=O)c3c(NCCCN(C)C)cc4c(O)n(CCCN(C)C)c(=O)c1c4c3-2,10.7% (inactive)
9,COc1ccc(-c2cnc(SCC(=O)Nc3ccc(-c4nc5ccccc5s4)cc3)n2-c2ccc(OC)cc2)cc1,98.8% (inactive)
10,O=c1[nH]cc(Nc2cc(Cl)c3nonc3c2[N+](=O)[O-])c(=O)[nH]1,95.4% (inactive)
11,CCOC(=O)Nc1cc(-c2ccc(C)c(NS(C)(=O)=O)c2)nn2c(C)nnc12,39.1% (inactive)
12,NS(=O)(=O)c1cc2c(cc1Cl)NC=NS2(=O)=O,107% (inactive)
13,COc1ccc2ncccc2c1Cc1c(OC)ccc2ncccc12,82.2% (inactive)
14,c1ccc(-c2n(Cc3ccc4ccccc4c3)cc[n+]2Cc2ccc3ccccc3c2)cc1,-32.4% (active)
15,Nc1nc(Nc2ccccc2SSc2ccccc2Nc2nc(N)nc(-c3cccc(Cl)c3)n2)nc(-c2cccc(Cl)c2)n1,96.1% (inactive)
16,CC1CN(CC(O)c2ccc(Br)cc2)CCO1 (configuration not stated),105% (inactive)
17,CC[C@@H](C)/C=C(C)/C=C/C(=O)c1c(O)c(-c2ccc(O)cc2)cn(OC2CC(=O)CCC(C)OC(=O)CC2O)c1=O (some centres not stated),22.9% (inactive)
18,CCCCc1n(Cc2ccc3ccccc3c2)cc[n+]1Cc1ccc2ccccc2c1,-22.9% (active)
19,COc1cc(/C=C2\SC(N3CCCCC3)=NC2=O)ccc1OCCCCCCOc1ccc(/C=C2\SC(N3CCCCC3)=NC2=O)cc1OC,44% (inactive)
20,CCCCCCCCN(CCO)CCCCCCCC,113% (inactive)

# System: U251 CNS
# Experiment: as above
# Conditions: 10 µM unless noted
row,Structure (SMILES),growth
1,COc1cc(-c2nnc(-c3nc(-c4cc(OC)c(OC)c(OC)c4)n4ccccc34)o2)ccc1N,64.2% (inactive)
2,O=C(Nc1ccc2c(c1)C(=O)c1ccccc1-2)c1ccccc1,-13.9% (active)
3,COc1ccc(CNC(=O)c2c(C)n([O-])c3ccc(OC)cc3[n+]2=O)cc1,96.3% (inactive)
4,N#CC(C#N)C(C#N)C#N,93.6% (inactive)
5,CC[N+](CCCCCCCCCC[N+](CC)(c1ccccn1)c1ccccn1)(c1ccccn1)c1ccccn1,6.56% (active)
6,CCCCCCCSc1ncnc2[nH]ncc12,38.3% (inactive)
7,CC(C)N(Cc1ccccc1)c1c(S)ssc1=S,5.51% (active)
8,O=C(NCCNC(=O)Oc1cccc2ccccc12)Oc1cccc2ccccc12,116% (inactive)
9,CC(C)N(Cc1ccccc1)c1c(Cl)ssc1=O,102% (inactive)
10,COc1cnc2c(c1)C(=O)c1c-2n(CCCN2CCCC2)c(=O)c2cc(F)ccc12,-19% (active)
11,CSc1nc(-c2ccc(O)cc2O)c2c(=O)[nH]c(Nc3ccc(S(=O)(=O)Nc4nc(C)cc(C)n4)cc3)nc2n1,100% (inactive)
12,c1ccc(COc2ccc(Nc3ncnc4c3cnn4-c3ccccc3)cc2)cc1,106% (inactive)
13,CC[n+]1c(/C=C/c2ccc(N3CCCC3)cc2)cccc1/C=C/c1ccc(N2CCCC2)cc1,-89.6% (active)
14,ICCC(c1ccccc1)(c1ccccc1)c1ccccc1,23% (inactive)
15,O=C(CSc1nnc(-c2cc(-c3ccccc3)nc3ccccc23)o1)c1ccc(Br)cc1,98.2% (inactive)
16,O=c1[nH]c(SCc2ccccc2)nc2nc(Nc3ccc(NC(=S)Nc4ccccc4)cc3)nc(-c3ccc(O)cc3O)c12,85.3% (inactive)
17,Cc1cc(Cl)ccc1Nc1nc(C(F)(F)F)ccc1C(=O)N/N=C/c1ccc(Cl)cc1,2.95% (active)
18,Cc1sc2nc3c4ccccc4c(NCCCN(C)C)nn3c(=O)c2c1C,55.8% (inactive)
19,C[C@H](C(=O)N[C@@H](Cc1ccc(-c2ccccc2)cc1)C(=O)NC1CC(C)(C)NC(C)(C)C1)c1ccc(-c2ccccc2)c(F)c1,-71% (active)

row,Structure (SMILES),growth
1,Cc1csc(C#Cc2cncc(O)c2)n1,107% (inactive)
2,CN[C@@H]1C(OC2[C@H](O[C@H]3[C@H](O)[C@@H](O)[C@H](N=C(N)N)[C@@H](O)[C@@H]3N=C(N)N)OC(C)[C@]2(O)CO)OC(CO)C(O)C1O (some centres not stated),103% (inactive)
3,COCCOCCOCCOCCOc1ccc2c(c1)C(=O)c1nc3ncccc3c(=O)n1-2,-63.6% (active)
4,N#CC1c2ccccc2C=CN1C(=O)N(c1ccccc1)c1ccccc1 (configuration not stated),57.4% (inactive)
5,Nc1ccc2c(c1)C(=O)c1cc(Cl)c(Cl)cc1-2,90.4% (inactive)
6,COc1ccc2c(c1)C(=Nc1cc(OC)c(OC)c(OC)c1)C(=O)N2,93% (inactive)
7,CN(C)CCCN=c1cc2c(=O)n(CCCN(C)C)c(=O)c3c(NCCCN(C)C)cc4c(O)n(CCCN(C)C)c(=O)c1c4c3-2,3.63% (active)
8,COc1ccc(-c2cnc(SCC(=O)Nc3ccc(-c4nc5ccccc5s4)cc3)n2-c2ccc(OC)cc2)cc1,109% (inactive)
9,O=c1[nH]cc(Nc2cc(Cl)c3nonc3c2[N+](=O)[O-])c(=O)[nH]1,98.6% (inactive)
10,NS(=O)(=O)c1cc2c(cc1Cl)NC=NS2(=O)=O,99.7% (inactive)
11,COc1ccc2ncccc2c1Cc1c(OC)ccc2ncccc12,57.4% (inactive)
12,c1ccc(-c2n(Cc3ccc4ccccc4c3)cc[n+]2Cc2ccc3ccccc3c2)cc1,-93.5% (active)
13,Nc1nc(Nc2ccccc2SSc2ccccc2Nc2nc(N)nc(-c3cccc(Cl)c3)n2)nc(-c2cccc(Cl)c2)n1,78.5% (inactive)
14,CC1CN(CC(O)c2ccc(Br)cc2)CCO1 (configuration not stated),95.8% (inactive)
15,CC[C@@H](C)/C=C(C)/C=C/C(=O)c1c(O)c(-c2ccc(O)cc2)cn(OC2CC(=O)CCC(C)OC(=O)CC2O)c1=O (some centres not stated),11.1% (inactive)
16,CCCCc1n(Cc2ccc3ccccc3c2)cc[n+]1Cc1ccc2ccccc2c1,-46.5% (active)
17,COc1cc(/C=C2\SC(N3CCCCC3)=NC2=O)ccc1OCCCCCCOc1ccc(/C=C2\SC(N3CCCCC3)=NC2=O)cc1OC,-3.37% (active)
18,CCCCCCCCN(CCO)CCCCCCCC,102% (inactive)

# Reference: PubChem BioAssay (NCI)
